# An excerpt weighted towards active compounds, which were near 19% of everything screened.
# IL-1B inflam inh = inflammasome signaling inhibition, IL-1 beta readout; THP-1 LPS/ATP IL-1B secretion, AlphaLISA, 16 h; hits give low values; activity change, % at 57.5 µM; 4.7% of 360,000 active; in the data active = activity change below about -50%; inconclusive = mostly about -30% to -49%
#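 THP-1 cells pretreated 1 hr with compounds (up to 57.5 uM final), then stimulated with LPS (250 ng/mL final) plus ATP (1.25 mM final); secreted IL-1B measured by AlphaLISA after 16 hr, decreased signal indicating inhibition.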
# HT1080-NT tox = kills 2HG-producing HT-1080-NT fibrosarcoma cells | AID 686970 | 1.6% of 360,000 active | HT-1080-NT fibrosarcoma viability, CellTiter-Glo ATP luminescence, 48 h | Potency, µM (titrated, usually from 46.1 µM), most hits filed as cytotoxic;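 also: NT is the 2HG producing partner of a matched IDH1 knockdown line; nearly all actives have a fitted effect of over 55% in size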
#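 Toxicity toward the 2HG-producing NT line was scored as %Activity, normalised to DMSO and no-cell wells, from CellTiter-Glo luminescence after 48 hours' treatment.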
# DT40 TDP1 no CPT = qHTS for Inhibitors of human tyrosyl-DNA phosphodiesterase 1 (TDP1): qHTS in cells in absence of CPT | DT40 Tdp1-/- hTDP1 cells, no CPT, ATP luminescence, 48 h | AID 686978, 2013 | 15% of 420,000 active | Potency, µM (top dose mostly 46.2 µM), usual class: inhibitors; also: nearly all actives have a fitted effect of over 55% in size
#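 Cells were dispensed at 400 per well, compounds added by pin tool, plates incubated ≥48 hr at 37 °C, then CellTiter-Glo added for 30 min at room temperature before luminescence reading. Line: DT40 Tdp1-/- complemented with hTDP1; camptothecin omitted.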
# HT1080 IDH1KD tx = toxicity to HT-1080 IDH1 knockdown cells (counter line). Potency, µM (doses to about 46.1 µM), most hits filed as cytotoxic. 2% of 360,000 active. HT-1080 IDH1 knockdown viability, ATP luminescence, 48 h
#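 Assay cells: HT-1080 with IDH1 knockdown, 750 per well, RPMI/5% FBS. Exposure: 48 h at 37 °C following 2 h pre-incubation. Read: CellTiter-Glo luminescence; fitted concentration-response, curve class assigned.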
# DT40 TDP1 CPT = growth inhibition of DT40 Tdp1-/-;hTDP1 cells with camptothecin (screen for TDP1 inhibitors); chicken DT40 Tdp1-/-;hTDP1 cells + 20 nM CPT, ATP luminescence, 48 h; Potency, µM (titrated, usually from 46.2 µM), most hits filed as inhibitors; 12% of 420,000 active; AID 686979; also: nearly all actives have a fitted effect of over 55% in size
#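 Chicken DT40 Tdp1-/- cells stably complemented with human TDP1 were seeded at 400 cells/well in medium containing 20 nM camptothecin, exposed to pin-transferred compounds, and grown at 37 °C for at least 48 hr. Viability was read as ATP luminescence.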
# A number is an active result; . = inactive; ? = inconclusive; / = no result shown. Unless noted, calls follow the shape of the dose curve; as a rule, active = well fitted curve in the direction sought with a large enough effect; inconclusive = small, poorly fitted or top-dose-only effect, or another doubt; inactive = no such curve, though single readings can be large; an effect the other way counts as inactive or inconclusive.
SMILES,IL-1B inflam inh,HT1080-NT tox,DT40 TDP1 no CPT,HT1080 IDH1KD tx,DT40 TDP1 CPT
Cc1ccn2c(Nc3ccccc3C)c(-c3ccc(N4CCOCC4)cc3)nc2c1,/,/,?,/,18µM
Cc1cc(C(=O)CSc2nnc(-c3ccccc3F)o2)c(C)n1Cc1cccs1,.,.,?,.,23.1µM
C=C1C(=O)[C@]23C[C@H]1CC[C@H]2[C@]1(C)[C@@H](OC(C)=O)CC[C@@](C)(C(=O)O)[C@H]1C[C@@H]3O,-78,6.5µM,1µM,5.8µM,1µM
CCCN(C(=O)Nc1cn(CC(C)C)c(=O)c2ccccc12)c1ccc(F)cc1,/,/,18µM,/,7.3µM
COc1ccc(F)cc1C(=O)C1CCCN(C(=O)c2cccc(N(C)C)c2)C1 (centres undefined),.,.,?,.,?
CN(Cc1ccc(Cl)c(Cl)c1)C(=O)C1CSC2(C)CCC(=O)N12 (centres undefined),.,.,15µM,.,15µM
CCN(CC(=O)Nc1ccc(C(=O)Nc2ccc(OC)cc2)cc1)Cc1nc2ccccc2c(=O)[nH]1,.,.,23µM,.,?
Cc1ccc2c(c1)C(=O)C(=O)N2Cc1ccc(Br)cc1,.,?,0.651µM,23.1µM,0.92µM
Cc1cccc(C)c1Nc1c(-c2ccc(N3CCOCC3)cc2)nc2ncccn12,?,.,20.6µM,.,20.6µM
CCOC(=S)SCC(=O)Nc1nc(-c2ccccc2)cs1,?,?,2.6µM,?,2.9µM
CN1C(=O)C(C)(C)c2cc(S(=O)(=O)N3CCC(C(=O)NCc4ccc(F)cc4)CC3)ccc21,.,.,?,.,7.31µM
COC(=O)c1c(C)sc(-c2c(-c3ccc4c(c3)OCCO4)[nH]c3c2c(=O)[nH]c(=O)n3C)c1O,/,/,21µM,/,?
O=C(N/N=C/c1cccc(Br)c1)c1ccc(Cn2cc(Br)cn2)o1,-73,?,?,.,.
CCCN(C)C1CN(Cc2cn(Cc3ccc(F)cc3)nn2)S(=O)(=O)C1 (centres undefined),.,.,.,.,.
O=C(CSc1nc2c(c(=O)[nH]1)CN(Cc1ccc(F)cc1)CC2)Nc1ccc(F)cc1,.,.,16.4µM,.,20.6µM
O=c1nc2ccc(Cl)cn2c2ccc(S(=O)(=O)N3CCOCC3)cc12,.,.,.,.,.
CC(C)c1ccc(OCC(=O)NNC(=S)NC(=O)c2cccs2)c(Br)c1,.,.,23.1µM,.,18.4µM
CCN(CC)C(=O)[C@H]1CC(CC(=O)NCCN2CCOCC2)C(=O)N2CCc3c([nH]c4ccccc34)[C@]12C (some centres undefined),.,.,.,.,.
N#Cc1nc(Cc2cccc3ccccc23)oc1NCc1ccc(F)cc1,.,?,21µM,?,?
CC1(C(=O)NS(=O)(=O)c2cccs2)CCN1C(=O)c1ccccc1CCc1ccccc1 (centres undefined),.,.,.,.,.
O=C1OCCC1=COCCCCCCOC=C1CCOC1=O,.,.,?,.,.
Cc1cc(C)nc(NC(=O)/C=C/c2ccc(Cl)cc2Cl)c1,-53,.,13µM,.,?
CCCN(CCC)C(=O)CSc1nc2n[nH]c(C)c2c(=N)n1-c1ccc(OCC)cc1,.,.,?,?,?
C/C(=N\NC(=O)CCc1c[nH]c2ccccc12)c1cccc([N+](=O)[O-])c1,?,.,?,.,?
CCCC(=O)Nc1nc(C)c(-c2csc(Nc3ccccc3OC)n2)s1,.,.,?,.,.
SMILES,IL-1B inflam inh,HT1080-NT tox,DT40 TDP1 no CPT,HT1080 IDH1KD tx,DT40 TDP1 CPT
N[C@@]1(C(=O)O)CN[C@H](C(=O)O)C1,/,/,.,/,.
CCC(Oc1ccc(F)cc1)C(=O)Nc1nc(-c2ccc(F)cc2)ns1 (centres undefined),/,/,10.3µM,/,18.4µM
CCOc1ccc(CNC(=O)C(C)n2ccc3cc(S(=O)(=O)N4CCCC4)ccc32)cc1 (centres undefined),.,?,21µM,.,?
CC(C)(C)OC(=O)N1CCN(c2nc(-c3cccs3)nc3ccccc23)CC1,/,.,8.9µM,.,13µM
Cc1ccccc1NC(=O)c1c(C)oc2ccc(O)c(CN3CCCC(C)C3)c12 (centres undefined),/,/,21µM,/,10µM
COc1ccc(OC)c(NC(=O)c2c3c(nc4ccccc24)CCC3)c1,.,.,.,.,?
Cn1cccc1C(=O)Nc1nc(-c2ccccn2)cs1,.,?,4.1µM,?,2.6µM
C#CCN(C)Cc1ccccc1,.,.,.,.,.
CCOc1ccccc1NC(=O)CN(c1ccc(OC)cc1)S(=O)(=O)c1c(C)[nH]c(=O)[nH]c1=O,.,.,.,.,.
CCC(C)(C)n1nnnc1C(c1cc2ccc(C)cc2[nH]c1=O)N(Cc1cccnc1)Cc1ccco1 (centres undefined),-69,.,?,.,?
CCn1c(CC(=O)Nc2ccccc2F)nnc1SCC(=O)NC1=NCCS1,.,.,?,.,?
CC(=O)c1c(C)[nH]c(C(=O)CN2C(=O)NC(CCc3ccccc3)C2=O)c1C (centres undefined),.,.,.,.,?
CCOc1ccc(S(=O)(=O)Nc2ccc(C(=O)N3CCC3)cc2)cc1,.,.,?,.,.
COc1ccc(C(=O)NCC(=O)OCC(=O)Nc2ncc(Cl)cc2Cl)cc1[N+](=O)[O-],.,.,.,.,.
Cc1nn(CCCC(=O)Nc2cc(C(F)(F)F)ccc2Cl)c(=O)c2c1sc1ccccc12,/,/,.,/,.
O=C(COC(=O)c1n[nH]c(=O)c2ccccc12)Nc1ccccc1F,.,.,.,.,.
O=C(CSCc1c(Cl)cccc1Cl)Nc1ccccc1C(=O)N1CCOCC1,.,.,20.6µM,.,?
COCCNc1ncnc2c1[nH]c1ccccc12,.,.,11.6µM,.,?
CCc1nc2ccc(C(=O)NCc3ccc4c(c3)OCO4)cn2c1N(C)C(=O)Cc1ccccc1,.,.,23µM,.,.
CCCCN(C(=O)c1ccc(S(=O)(=O)N2CCC(C)CC2)cc1)C1CCS(=O)(=O)C1 (centres undefined),.,.,?,.,.
COc1ccc(CCNC(=O)C(=O)NCC2CCCO2)cc1 (centres undefined),.,.,.,.,.
CC(C)[C@@H]1CC[C@@H](C)C[C@H]1O,/,/,.,/,.
COC(=O)c1cccc(NC(=O)/C=C/c2cccc([N+](=O)[O-])c2)c1,.,.,12.6µM,?,?
COc1cc2c(cc1NC(=O)CN(C)Cc1nc3ccccc3c(=O)[nH]1)oc1ccccc12,.,.,23µM,.,18µM

# From PubChem
